Experimental data from PubChem BioAssay (EPA / NIEHS).
Where “and” joins values, the source holds several entries; their conditions need not be identical. Identical values can stand only once. Results filed as inconclusive are left out. Calls of active or inactive are those of the source. How the source made its calls, unless noted: active means hit-call score of the fitted dose curve at least 0.9, where 1 is the maximum; inconclusive means response in the unintended direction; inactive means score below 0.9.

Legend:
[1] = molecular target: Cellular tumor antigen p53 (Homo sapiens) (UniProt P04637); experiment: TOX21_p53_BLA_p2_ratio: Tox21 HCT-116 p53 Agonism Beta-lactamase Assay, Ratio, Phase 2 (AID 2283592)
Sequence of Cellular tumor antigen p53 (Homo sapiens) (P04637 whole entry, looked up): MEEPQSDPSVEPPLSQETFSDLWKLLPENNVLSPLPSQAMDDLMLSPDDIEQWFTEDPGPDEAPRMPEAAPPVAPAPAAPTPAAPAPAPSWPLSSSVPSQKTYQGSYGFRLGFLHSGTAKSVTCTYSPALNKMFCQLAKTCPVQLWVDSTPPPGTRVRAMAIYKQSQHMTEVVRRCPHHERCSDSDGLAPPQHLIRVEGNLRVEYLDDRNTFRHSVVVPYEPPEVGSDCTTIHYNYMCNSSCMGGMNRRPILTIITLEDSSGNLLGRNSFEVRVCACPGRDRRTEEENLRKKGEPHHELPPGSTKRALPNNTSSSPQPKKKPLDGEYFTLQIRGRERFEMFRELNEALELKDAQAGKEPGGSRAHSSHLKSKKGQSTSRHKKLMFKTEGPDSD
Outline: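 In this cell-based reporter format, HCT116 cells were dosed with chemicals delivered from DMSO by 217-fold dilution and incubated 16 h at 37C. Emission at 460 and 530 nm after 2 h CCF4-AM loading provided the ratio, fitted upward versus DMSO.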

[2] = TOX21_p53_BLA_p3_viability: Viability Assessment in the Tox21 HCT-116 p53 Agonism Beta-lactamase Assay, Phase 3 (AID 2283593);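 further: cells exposed to compound for 16 h before reading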
Outline: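 HCT116 cells, 4000/well, dosed 5 h after plating by pin transfer (217-fold dilution from DMSO stock) and incubated 16 h at 37C, 5% CO2. Viability read as ATP luminescence with CellTiter-Glo after 30 min at room temperature.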

[3] = molecular target: Cellular tumor antigen p53 (Homo sapiens) (UniProt P04637); experiment: TOX21_p53_BLA_p3_ratio: Tox21 HCT-116 p53 Agonism Beta-lactamase Assay, Ratio, Phase 3 (AID 2283596)
Outline: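 HCT116 p53-bla cells (4000/well) given compound in DMSO (217-fold dilution) after 5 h, incubated 16 h at 37C. CCF4-AM substrate 2 h at room temperature; 460/530 nm emission ratio, gain fitted against DMSO.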

[4] = TOX21_p53_BLA_p4_viability: Viability Assessment in the Tox21 HCT-116 p53 Agonism Beta-lactamase Assay, Phase 4 (AID 2283597);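 further: hits lower the luminescence signal meaning cytotoxicity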
Outline: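 We seeded HCT116 p53 reporter cells at 4000/well and waited 5 h. We then added compounds in DMSO at a 217-fold dilution and incubated for 16 h. Viability was read as CellTiter-Glo luminescence after 30 min at RT.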

[5] = molecular target: Cellular tumor antigen p53 (Homo sapiens) (UniProt P04637); experiment: TOX21_p53_BLA_p5_ratio: Tox21 HCT-116 p53 Agonism Beta-lactamase Assay, Ratio, Phase 5 (AID 2283599)
Outline: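 HCT-116 p53-bla cells (4000/well) plated 5 h, dosed with compound (217-fold DMSO dilution) for 16 h at 37 C; CCF4-AM substrate 2 h at room temperature. Activity is the 460/530 nm emission ratio (405 nm excitation), fitted in gain-of-signal direction versus DMSO.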

[6] = TOX21_p53_BLA_p5_viability: Viability Assessment in the Tox21 HCT-116 p53 Agonism Beta-lactamase Assay, Phase 5 (AID 2283600)
Outline: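 Compounds, pinned from DMSO at 217-fold dilution, were left on the cells for 16 h. The viability endpoint was ATP content measured by CellTiter-Glo luminescence, where falling signal reflects cytotoxicity.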

[7] = molecular target: Cellular tumor antigen p53 (Homo sapiens) (UniProt P04637); experiment: TOX21_p53_BLA_p4_ratio: Tox21 HCT-116 p53 Agonism Beta-lactamase Assay, Ratio, Phase 4 (AID 2283601)
Outline: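 HCT-116 p53 beta-lactamase reporter cells (4000/well) preincubated 5 h, then compound (217-fold dilution of DMSO stock) for 16 h at 37C. CCF4-AM substrate added 2 h at room temperature; 460/530 nm emission ratio fitted upward versus DMSO.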

[8] = CCTE_Harrill_HTTr_Viability_MCF7: CCTE's 6-hour Cell Viability Assessment for the High-Throughput Transcriptomics (HTTr) Platform, in MCF-7 cells cultured in DMEM + 10% fetal bovine serum, Harrill Lab (AID 2284010; active means hit-call score of the fitted dose curve at least 0.9, where 1 is the maximum; inactive means score below 0.9)
Outline: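 Membrane integrity was scored by high-content imaging of propidium iodide dye exclusion after a 6 h exposure across an eight-point dilution series. Data were fitted bidirectionally relative to DMSO as negative control and baseline.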

[9] = CCTE_Harrill_HTTr_Apoptosis_MCF7: CCTE's 6-hour Apoptosis Assessment for the High-Throughput Transcriptomics (HTTr) Platform, in MCF-7 cells cultured in DMEM + 10% fetal bovine serum, Harrill Lab (AID 2284011; active means hit-call score of the fitted dose curve at least 0.9, where 1 is the maximum; inactive means score below 0.9)
Outline: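 Read-out: CellEvent Caspase 3/7 Green signal by high content imaging, gain-of-signal indicating apoptosis. MCF-7 cells, DMEM + 10% FBS, eight-point dilution series, 6 h exposure. Curves fitted bidirectionally relative to DMSO negative control.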

[10] = CCTE_Harrill_HTTr_CellCount_MCF7: CCTE's Cell Proliferation Assessment for the High-Throughput Transcriptomics (HTTr) Platform, Harrill Lab (AID 2284012);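 further: cells exposed to compound for six hours; intended direction is loss of nuclei count meaning fewer cells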
Outline: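 MCF-7 cells were exposed for 6 h to an eight-point dilution series; Hoechst-labeled nuclei were counted by high content imaging. Curves were fitted bidirectionally against DMSO as negative control and baseline, with signal loss indicating reduced cell count.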

[11] = ACEA_ER_AUC_viability: ACEA Biosciences xCELLigence Real-Time Cell Analysis on Estrogen Receptor Agonism for Viability (AID 2283782);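 further: continuous compound exposure with impedance area under curve over 80 h; hit means loss of impedance signal meaning reduced cell growth or viability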
Outline: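 T47D cells preconditioned in phenol red-free RPMI with charcoal-stripped FBS, then dosed with 8-point 1:4 series from 100 uM (up to 0.5% DMSO). Impedance monitored up to ~80 h; area-under-curve loss versus DMSO taken as viability.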

[12] = molecular target: Thyroid hormone receptor alpha (Rattus norvegicus) + Thyroid hormone receptor beta (Rattus norvegicus) (UniProt P18113+P63059); experiment: TOX21_TR_LUC_GH3_Antagonist_Followup: Tox21 GH3 Thyroid Hormone Receptor Antagonism Luciferase Follow-Up Assay (AID 2283942)
Outline: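 Antagonist mode: GH3 cells seeded 1,500/well, compounds at 15 concentrations (92 uM to 5nM final) plus T3 at 1.0 nM final, 24 h at 37C. Luciferase read with ONE-Glo after 30 min at room temperature.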

THRA (gene 7067) = THRA (gene 7067) (UniProt P10827); experiment: TOX21_TRA_COA_Antagonist_Followup_ratio: Tox21 Thyroid Hormone Receptor alpha Antagonism through Coactivator Recruitment Follow-Up Assay, Ratio (AID 2283953)
Sequence of THRA (gene 7067) (P10827 whole entry, looked up, the tested form may be a part): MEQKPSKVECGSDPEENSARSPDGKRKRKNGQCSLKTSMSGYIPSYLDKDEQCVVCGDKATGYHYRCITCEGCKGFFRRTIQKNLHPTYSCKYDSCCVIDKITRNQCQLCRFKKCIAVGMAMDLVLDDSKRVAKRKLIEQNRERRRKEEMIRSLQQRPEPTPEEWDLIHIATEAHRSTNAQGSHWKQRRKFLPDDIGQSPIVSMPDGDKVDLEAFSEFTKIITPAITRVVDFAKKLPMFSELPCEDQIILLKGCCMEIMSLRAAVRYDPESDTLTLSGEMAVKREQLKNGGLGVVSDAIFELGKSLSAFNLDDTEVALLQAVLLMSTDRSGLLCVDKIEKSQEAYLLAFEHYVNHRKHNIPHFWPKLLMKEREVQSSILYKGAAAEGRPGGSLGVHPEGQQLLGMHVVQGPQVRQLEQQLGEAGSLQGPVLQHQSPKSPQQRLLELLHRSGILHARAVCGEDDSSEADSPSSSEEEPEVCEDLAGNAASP
Outline: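 This follow-up to the GH3 luciferase screen checks specificity in a cell-free format. It measures SRC-2 coactivator peptide binding to TRα LBD by TR-FRET and scores loss of ratio signal relative to DMSO.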

THRB (gene 7068) = THRB (gene 7068) (UniProt P10828); experiment: TOX21_TRB_BLA_Antagonist_Followup_ratio: Tox21 Thyroid Hormone Receptor beta Antagonism Beta-lactamase (BLA) Follow-Up Assay, Ratio (AID 2283958)
Sequence of THRB (gene 7068) (P10828 whole entry, looked up, the tested form may be a part): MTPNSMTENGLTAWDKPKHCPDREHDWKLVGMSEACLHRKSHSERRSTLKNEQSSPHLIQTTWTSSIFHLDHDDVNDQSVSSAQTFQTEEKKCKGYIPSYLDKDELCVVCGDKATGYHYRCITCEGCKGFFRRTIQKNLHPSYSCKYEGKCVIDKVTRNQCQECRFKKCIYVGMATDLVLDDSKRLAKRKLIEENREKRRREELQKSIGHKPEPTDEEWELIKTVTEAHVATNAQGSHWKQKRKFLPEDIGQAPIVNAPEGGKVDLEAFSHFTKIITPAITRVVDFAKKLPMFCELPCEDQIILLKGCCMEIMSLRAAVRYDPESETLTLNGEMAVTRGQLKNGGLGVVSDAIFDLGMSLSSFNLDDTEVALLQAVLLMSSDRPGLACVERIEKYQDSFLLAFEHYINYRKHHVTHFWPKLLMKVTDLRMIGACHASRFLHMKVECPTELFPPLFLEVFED
Outline: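 GAL4-DBD/human TRβ-LBD fusion in GeneBLAzer UAS-bla HEK293T cells, 3,000 cells/well in phenol red-free DMEM with 2% charcoal-stripped FBS; compounds at 11 concentrations in triplicate, 18 h at 37C. CCF4-AM substrate 2 h, 460:530 nm ratio relative to DMSO.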

[13] = TOX21_TRB_BLA_Antagonist_Followup_viability: Viability Assessment in the Tox21 Thyroid Hormone Receptor beta Antagonism Beta-lactamase (BLA) Follow-Up Assay (AID 2283961)
Outline: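 Viability read as CellTiter-Glo ATP luminescence (loss of signal = cytotoxicity) in the same plates as the TRβ-bla readout. TRβ-LBD/GAL4 UAS-bla HEK293T cells were exposed to compounds, 11 concentrations in triplicate, for 18 h at 37C/5% CO2.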

[14] = molecular target: Retinoic acid receptor RXR-alpha (Homo sapiens) (UniProt P19793); experiment: TOX21_TR_RXR_BLA_Antagonist_Followup_ratio: Tox21 Thyroid Hormone Receptor beta Retinoid X Receptor alpha (RXRa) Antagonism Beta-lactamase (BLA) Follow-Up Assay, Ratio (AID 2283972)
Sequence of Retinoic acid receptor RXR-alpha (Homo sapiens) (P19793 whole entry, looked up, the tested form may be a part): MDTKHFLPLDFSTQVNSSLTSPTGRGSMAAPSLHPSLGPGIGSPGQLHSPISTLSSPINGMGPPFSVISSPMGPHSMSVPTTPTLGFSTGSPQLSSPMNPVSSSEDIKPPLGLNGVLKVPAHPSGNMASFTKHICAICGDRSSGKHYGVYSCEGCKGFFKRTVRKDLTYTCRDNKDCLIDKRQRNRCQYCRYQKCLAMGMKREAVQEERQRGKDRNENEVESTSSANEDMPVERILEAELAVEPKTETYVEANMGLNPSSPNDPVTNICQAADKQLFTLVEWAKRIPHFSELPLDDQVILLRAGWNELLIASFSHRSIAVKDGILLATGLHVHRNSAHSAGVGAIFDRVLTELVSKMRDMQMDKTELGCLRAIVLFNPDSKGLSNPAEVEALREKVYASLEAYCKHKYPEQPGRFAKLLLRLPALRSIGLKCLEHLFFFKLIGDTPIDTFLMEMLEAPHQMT
Outline: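 Beta-lactamase reporter readout as cleaved/uncleaved substrate ratio (460:530 nm) after 2 h substrate loading at room temperature. GAL4-RXRa bla HEK293T cells were exposed 16 h at 37C to 11-point compound series; loss of signal scored against DMSO baseline.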

Measured: AC50

NC(N)=NN=Cc1c(Cl)cccc1Cl
inactive: [1] | [2] | [3] | [4] | [5] | [6] | [7]

O=C(O)c1cc(=O)c2c(OCC(O)COc3cccc4oc(C(=O)O)cc(=O)c34)cccc2o1
not listed: [11] | [12] | THRA (gene 7067) | THRB (gene 7068) | [13] | [14]
inactive: all other assays above

CCOC(=O)COc1ccc(C)cc1
inactive: [1] | [2] | [3] | [4] | [5] | [6] | [7] | [11]

COC(=O)C1=C(C)NC(C)=C(C(=O)OC(C)(C)CN(C)CCC(c2ccccc2)c2ccccc2)C1c1cccc([N+](=O)[O-])c1 (stereo not given)
inactive: [1] | [2] | [3] | [4] | [5] | [6] | [7]

CCCCCCCCCCC[C@@H](C[C@@H]1OC(=O)[C@H]1CCCCCC)OC(=O)[C@H](CC(C)C)NC=O
inactive: [1] | [2] | [3] | [4] | [5] | [7]

CO[C@H](C(=O)[C@@H](O)[C@@H](C)O)C1Cc2cc3cc(O[C@H]4C[C@@H](O[C@H]5C[C@@H](O)[C@H](O)[C@@H](C)O5)[C@@H](O)[C@@H](C)O4)c(C)c(O)c3c(O)c2C(=O)[C@H]1O[C@H]1C[C@@H](O[C@H]2C[C@@H](O[C@H]3C[C@](C)(O)[C@H](O)[C@@H](C)O3)[C@H](O)[C@@H](C)O2)[C@H](O)[C@@H](C)O1 (stereo not given in full)
active: [1] 23.8 nM and 43.4 nM | [3] 24.2 nM and 37.6 nM | [5] 36 nM and 39.5 nM | [7] 45.6 nM and 49.7 nM | [12] 0.745 µM | THRB (gene 7068) 4.01 µM | [14] 1.36 µM
inactive: [2] | [4] | [6] | THRA (gene 7067) | [13]

CCCc1c2oc(C(=O)O)cc(=O)c2cc2c(=O)cc(C(=O)O)n(CC)c12
inactive: [1] | [2] | [3] | [4] | [5] | [7]

Nc1ccccc1O
active: [1] 41 µM | [3] 39.2 µM | [4] 75.4 µM | [5] 32.1 µM | [7] 35.2 µM
inactive: [2]

C[C@@H]1C[C@H]2[C@@H]3C[C@H](F)C4=CC(=O)C=C[C@]4(C)[C@@]3(Cl)[C@@H](O)C[C@]2(C)[C@H]1C(=O)COC(=O)C(C)(C)C
inactive: [1] | [2] | [3] | [4] | [5] | [7]

O=S(=O)(O)CCCS(=O)(=O)O
inactive: [1] | [2] | [3] | [4] | [5] | [7]

CCO[Si](CC(C)C)(OCC)OCC
inactive: [1] | [2] | [3] | [4] | [5] | [7]

CCC[C@@H]1C[C@@H](C(=O)N[C@@H]([C@H]2O[C@H](SC)[C@H](OP(=O)(O)O)[C@@H](O)[C@H]2O)[C@H](C)Cl)N(C)C1
inactive: [1] | [2] | [3] | [4] | [5] | [7]

Nc1c2c(nc3ccccc13)CCCC2
inactive: [1] | [2] | [3] | [4] | [5] | [6] | [7] | [8] | [10]
